From PubChem
The sample as a whole holds a higher share of hits than the screen did.
hDAT+cocaine: human DAT dopamine uptake with cocaine, either direction; Q01959; LLC-PK1 hDAT cells, [14C]-dopamine uptake with cocaine IC80; actives deviate in either direction; B-score at 10 µM; hit rate 1.3% among 110,000; AID 449768;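 active = Z score or B-score, a plate-position-corrected score, falls beyond the plate's 99.7% confidence bounds, in either direction; inactive = both scores lie inside the 99.7% bounds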
D1 allo mod: D1 dopamine receptor (human) allosteric modulation; P21728; HEK293 D1, CRE-luciferase, dopamine EC30 potentiation; actives deviate in either direction; B-score at 10 µM; hit rate 5.9% among 58,000;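 active = luminescence count or its row- and column-corrected plate score outside the 99.7% band of the plate's sample wells, on either side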
HePTP inhibitor: inhibitors of human HePTP phosphatase; recombinant HePTP phosphatase activity, OD absorbance; inhibition, % at 20 µM; hit rate 0.64% among 110,000; AID 521; in the data active = inhibition above about 50%
Calb biofilm kill: kills Candida albicans biofilms | C. albicans biofilm + clotrimazole, Alamar Blue | inhibition, % at 6 µM | hit rate 0.14% among 85,000;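 active = inhibition above 20%; inactive = inhibition below 20%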;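 also: preformed 24 hr biofilms exposed to compound for 48 hr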
TNAP act DEA: activators of human TNAP at intermediate phosphate acceptor; P05186; purified TNAP, CDP-star luminescence, 100 mM DEA, 30 min; active compounds read high; scale: 0 levamisole-inhibited, 1 vehicle-only enzyme; activation factor at 20 µM; 64,000 tested, under 10 active;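 active = activation factor of at least 2 at 20 µM, relative to controls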
Target sequence (P05186 whole entry, looked up): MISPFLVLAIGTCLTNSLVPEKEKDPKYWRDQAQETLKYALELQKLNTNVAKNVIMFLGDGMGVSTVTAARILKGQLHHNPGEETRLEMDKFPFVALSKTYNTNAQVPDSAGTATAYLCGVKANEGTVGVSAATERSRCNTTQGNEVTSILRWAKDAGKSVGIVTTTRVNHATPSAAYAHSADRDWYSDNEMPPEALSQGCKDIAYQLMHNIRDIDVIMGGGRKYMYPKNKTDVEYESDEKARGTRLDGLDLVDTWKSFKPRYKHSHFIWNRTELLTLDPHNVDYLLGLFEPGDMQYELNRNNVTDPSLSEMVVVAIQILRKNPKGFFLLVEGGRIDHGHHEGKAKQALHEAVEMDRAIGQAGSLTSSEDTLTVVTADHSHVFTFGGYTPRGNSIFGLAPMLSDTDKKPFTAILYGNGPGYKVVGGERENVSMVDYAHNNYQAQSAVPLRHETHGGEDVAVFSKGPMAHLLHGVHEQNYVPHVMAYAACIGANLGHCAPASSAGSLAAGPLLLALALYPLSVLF
PLAP activator: activates human placental alkaline phosphatase. AID 696. activation fold at 20 µM. purified PLAP enzyme, luminescent substrate read-out; active compounds read high. hit rate 1.2% among 96,000. P05187; in the data active = activation fold above about 2
D1 PAM confirm: confirmation of human D1 dopamine receptor allosteric modulators | HEK293 D1 CRE-luciferase, dopamine EC30 potentiation; active compounds read high | AID 642 | luminescence at 10 µM | hit rate 88% among 2,200 | shares compounds with D1 allo mod;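 active = luminescence in either of two replicates above the same-plate mean plus 3 SD of the low-dose dopamine control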
D1 ag no DA: activates D1 CRE-luciferase signal without dopamine present; shares compounds with D1 allo mod; hit rate 0.8% among 1,900; HEK293 D1 CRE-luciferase, luminescence, no dopamine; active compounds read high; luminescence at 10 µM; in the data active = luminescence above about 3900
Isoprot counter: isoproterenol response counter-screen activity for D1 modulators; shares compounds with D1 allo mod; HEK293 D1 CRE-luciferase, isoproterenol EC30 counter-screen; active compounds read high; luminescence at 10 µM; hit rate 63% among 2,200; AID 647;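 active = luminescence in either replicate above plate mean of wells with a partly effective reference agonist dose plus 3 SD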;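 also: isoproterenol raises cAMP through native beta-adrenoceptor Gs so signal bypasses D1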
Of the large screens only hits and unclear results are named; the others gave an inactive call (follow-up assays come after a bar, where shown).

COc1ccc(-c2nc(C#N)c(NCC3CCCO3)o2)cc1OC (stereo not drawn)	D1 allo mod 3.8 | D1 PAM confirm 8472 | D1 ag no DA inactive | Isoprot counter 3300
Cn1c2ccccc2c2nnc(SCC(=O)OCN3C(=O)c4ccccc4C3=O)nc21	none (no result: hDAT+cocaine, D1 allo mod, Calb biofilm kill, TNAP act DEA, PLAP activator)
CCOc1ccc(-c2nnc3n2N=C(c2ccc(OC)cc2)CS3)cc1	none (no result: D1 allo mod)
Cc1ccc(-c2nn3c(C)nnc3c3ccccc23)cc1S(=O)(=O)N1CCN(CCO)CC1	none
Cc1noc(C)c1CSc1nnc(-c2cc(Cl)ccc2Cl)n1N	D1 allo mod 9.5 | D1 PAM confirm 25992 | D1 ag no DA inactive | Isoprot counter 5704
CC(C)(C)NC(=O)c1sc2ccccc2c1Cl	none (no result: hDAT+cocaine, D1 allo mod, Calb biofilm kill, TNAP act DEA, PLAP activator)
COc1ccccc1NC=C1C(=O)OC(C)(C)OC1=O	none
O=S(=O)(c1ccc(Cl)c(Cl)c1)N1CCN(Cc2ccccc2)CC1	none (no result: hDAT+cocaine, D1 allo mod, Calb biofilm kill, TNAP act DEA, PLAP activator)
Fc1ccc(-c2nnc3ccc(N4CCCC4)nn23)cc1	D1 allo mod 8.3 | D1 PAM confirm 11900 | D1 ag no DA inactive | Isoprot counter 3108
C=CCn1c(=O)c2c(C)c(C)sc2n2c(Nc3ccc(OC)cc3)nnc12	D1 allo mod 3.3 | D1 PAM confirm 10192 | D1 ag no DA inactive | Isoprot counter inactive
C=CCN(CC=C)CCCCOc1cccc(C)c1	none (no result: hDAT+cocaine, D1 allo mod, Calb biofilm kill, TNAP act DEA, PLAP activator)
NC(=O)CCC(NC(=O)c1ccc(-c2ccccc2)cc1)C(=O)O (stereo not drawn)	none (no result: hDAT+cocaine, D1 allo mod, Calb biofilm kill, TNAP act DEA, PLAP activator)
CSc1cc(/C=N/O)c(SC)s1	D1 allo mod 6.89 (no result: Calb biofilm kill) | D1 PAM confirm 12744 | D1 ag no DA inactive | Isoprot counter inactive
O=C1c2ccccc2-c2nc3ccc([N+](=O)[O-])cc3nc21	none (no result: hDAT+cocaine, D1 allo mod, Calb biofilm kill, TNAP act DEA, PLAP activator)
NC(=O)c1cc(-c2ccccc2)nc(N2CCCCCC2)n1	D1 allo mod 2.7 | D1 PAM confirm 6540 | D1 ag no DA inactive | Isoprot counter inactive
N=c1sc2ccccc2n1-c1ccccc1	D1 allo mod 21 | D1 PAM confirm 9268 | D1 ag no DA inactive | Isoprot counter 3348
CCCn1c(=O)c(C(=O)NCc2ccc(OC)c(OC)c2)c(O)c2ccccc21	D1 allo mod 4.5 | D1 PAM confirm 9276 | D1 ag no DA inactive | Isoprot counter 3652
COc1ccc(N(C(=O)Cn2nnc(-c3ccc(Cl)cc3)n2)C(C(=O)NCC2CCCO2)c2ccc(C)cc2)cc1 (stereo not drawn)	none (no result: D1 allo mod, HePTP inhibitor, Calb biofilm kill, TNAP act DEA)
CC(=O)Nc1ccccc1NC(=O)COc1ccc2ccccc2c1	none (no result: hDAT+cocaine, D1 allo mod, Calb biofilm kill, TNAP act DEA, PLAP activator)
CCOC(=O)c1cc(C#N)c(N)nc1C	D1 allo mod 4.6 | D1 PAM confirm 8556 | Isoprot counter 3320
CN(C)c1oc(-c2ccccc2Cl)nc1C#N	D1 allo mod 3.4 (no result: hDAT+cocaine) | D1 PAM confirm 6136 | D1 ag no DA inactive | Isoprot counter inactive
CCCOC(=O)NC(CC)COC(=O)Nc1cccc(C)c1C (stereo not drawn)	D1 allo mod 8.2 (no result: Calb biofilm kill) | D1 PAM confirm inactive | D1 ag no DA inactive | Isoprot counter inactive
CC(=O)OCC1OC(c2ccccc2)C(OC(C)=O)C(OC(C)=O)C1OC(C)=O (stereo not drawn)	D1 allo mod 3.1 | D1 PAM confirm 9036 | D1 ag no DA inactive | Isoprot counter inactive
Cc1cc(-c2cccs2)c2c(n1)sc1c(=O)[nH]c(=O)[nH]c12	D1 allo mod 9.9 | D1 PAM confirm 13116 | D1 ag no DA inactive | Isoprot counter inactive
CCN1C(=O)c2c(C)nc3ccccc3c2C1=O	D1 allo mod 16 (no result: Calb biofilm kill) | D1 PAM confirm 15840 | D1 ag no DA inactive | Isoprot counter 3740
CCOC(=O)c1oc2ccccc2c1NC(=O)Cc1cccs1	none
